Assay outcomes as filed in PubChem.
Rows were chosen to be rich in hits. Some 2.4% of all compounds tested hit in one or more screens of this group.
Yeast superoxide – reduction of superoxide in aged yeast, primary screen, HTS; S. cerevisiae aged cells, superoxide DHE fluorescence; active compounds read low; superoxide response (% of plate mean), % at 10 µM; hit rate 0.18% among 330,000; AID 2690, 2010;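 active = superoxide response under a set limit, about three screen SD below normal, cut at about 65% in these data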;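 also: yeast aged for seven days with compound at 30 °C before DHE staining; 100% = average MFI of all compound-treated wells on the plate with controls excluded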
A3A deaminase – APOBEC3A ssDNA deaminase inhibitors, primary screen, selectivity assay for APOBEC3G inhibitor project, biochemical, FAM/TAMRA oligo cleavage fluorescence; hit rate 0.41% among 330,000; recombinant A3A, FAM/TAMRA ssDNA deamination fluorescence; inhibition, % at 20 µM;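 active = at least 40% inhibition at 20 µM here, with at most 30% in a related deaminase screen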;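 also: plate controls were A3A with DMSO for no effect and wells lacking A3A enzyme for full effect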
Target sequence (P31941 whole entry, looked up): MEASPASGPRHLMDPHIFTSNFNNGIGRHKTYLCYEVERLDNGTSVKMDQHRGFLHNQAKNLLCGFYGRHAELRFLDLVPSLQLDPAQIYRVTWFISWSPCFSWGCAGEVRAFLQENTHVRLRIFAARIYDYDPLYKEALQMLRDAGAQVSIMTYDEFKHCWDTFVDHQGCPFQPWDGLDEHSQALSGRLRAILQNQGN
APOBEC3G inh – APOBEC3G DNA deaminase inhibitors, primary screen, biochemical, fluorescence, single-stranded DNA substrate, uHTS | recombinant A3G, ssDNA deamination FAM/TAMRA fluorescence | hit rate 0.28% among 330,000 | inhibition, % at 20 µM | DNA dC->dU-editing enzyme APOBEC-3G (Homo sapiens), Q9HC16;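 active = inhibition of at least 40% at 20 µM, with no more than 30% in the related APOBEC3A deaminase screen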;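 also: plate controls were DMSO wells with A3G for no effect and wells lacking A3G enzyme for full effect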
M18AAP inhibitor – PfM18AAP inhibitors, malaria aminopeptidase, primary screen, biochemical, QFRET, recombinant enzyme. M18 aspartyl aminopeptidase (Plasmodium falciparum 3D7). H-Glu-NHMec fluorogenic cleavage. inhibition, % at 7.35 µM. hit rate 1.2% among 290,000. AID 1822, 2009;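 active = inhibition above the campaign mean inhibition over all tested compounds plus 3 SD, cut at about 28% in these data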;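 also: 0% = plate median of test compound wells and 100% = 2 mM ZnCl2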
PfGluPho inh – PfG6PD enzyme inhibitors, primary screen, biochemical, fluorescence intensity, uHTS; PfGluPho enzyme, NADPH resazurin-diaphorase fluorescence; hit rate 0.78% among 350,000; glucose-6-phosphate dehydrogenase-6-phosphogluconolactonase (Plasmodium falciparum 3D7); inhibition, % at 20 µM;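 active = inhibition reaching at least a set limit at 20 µM in the primary screen, cut at about 59% in these data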;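 also: 0% = DMSO wells with substrate and 100% = DMSO wells lacking glucose-6-phosphate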
A3G conf – APOBEC3G deaminase inhibitor retest, confirmation, biochemical, fluorescence, single-stranded DNA substrate, single concentration; shares compounds with APOBEC3G inh; inhibition, % at 20 µM; recombinant A3G ssDNA deaminase, UDG/FAM-TAMRA fluorescence; hit rate 72% among 890;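 active = inhibition reaching a set limit in any replicate at 20 µM, the limit being 80% of the first screen's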
UDG ctr A3G – E. coli UDG inhibitors, confirmation, counter-screen for APOBEC3G inhibitor project, biochemical, single concentration, fluorescence, FAM/TAMRA oligo | AID 504715, 2011 | inhibition, % at 20 µM | shares compounds with APOBEC3G inh | UDG counterscreen | 710 tested, under 10 active;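 active = compounds giving 40% or more inhibition at 20 µM in any one of the three replicates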;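 also: plate controls were DMSO wells with UDG and oligo for no effect and DMSO wells lacking both for full effect; inhibitors lower the FAM signal released by uracil excision and alkaline cleavage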
Target sequence (P12295 whole entry, looked up): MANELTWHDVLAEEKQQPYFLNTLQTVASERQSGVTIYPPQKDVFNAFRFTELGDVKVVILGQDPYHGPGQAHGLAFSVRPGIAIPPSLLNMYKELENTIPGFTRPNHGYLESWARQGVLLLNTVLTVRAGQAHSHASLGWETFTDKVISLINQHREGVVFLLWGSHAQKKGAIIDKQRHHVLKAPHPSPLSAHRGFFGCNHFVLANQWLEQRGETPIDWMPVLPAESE
PfG6PD confirm – PfG6PD inhibitors, hit retest, confirmation, biochemical, fluorescence intensity, single concentration | shares compounds with PfGluPho inh | recombinant PfGluPho, NADPH-diaphorase-resazurin fluorescence | inhibition, % at 20 µM | hit rate 34% among 2,400;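 active = inhibition of at least 50% at 20 µM in any single replicate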;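 also: 0% = DMSO with substrate and 100% = DMSO lacking glucose-6-phosphate substrate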
Diaphorase 10uM – diaphorase inhibitors and chemical oxidizers, confirmation, counter-screen for P. falciparum G6PD inhibitor project, biochemical, fluorescence intensity, 10 µM NADPH; shares compounds with PfGluPho inh; diaphorase-coupled resazurin reduction, NADPH 10 uM; inhibition, % at 20 µM; hit rate 39% among 820;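 active = average inhibition reaching 50% or more with the compound at 20 µM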;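 also: resorufin red fluorescence formed as diaphorase reduces resazurin using NADPH; 0% = DMSO with enzyme and 100% = DMSO without enzyme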
Diaph ctr 30uM – diaphorase inhibitors and chemical oxidizers, confirmation, counter-screen for P. falciparum G6PD inhibitor project, biochemical, fluorescence intensity, 30 µM NADPH. shares compounds with PfGluPho inh. Diaphorase/resazurin coupled assay, resorufin fluorescence. inhibition, % at 20 µM. hit rate 29% among 820;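 active = inhibition averaging 50% or more, tested at 20 µM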;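 also: 0% = DMSO with enzyme and 100% = DMSO wells lacking diaphorase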
Starred values were filed as active, the others as inactive; / = no result given.

SMILES | Yeast superoxide | A3A deaminase | APOBEC3G inh | M18AAP inhibitor | PfGluPho inh | A3G conf | UDG ctr A3G | PfG6PD confirm | others
C[n+]1ccccc1/C=C/c1c(F)cccc1F | 101 | / | / | -3 | -1 | / | / | /
Nn1c(SCC(=O)Nc2cccnc2Cl)nnc1-c1ccccc1 | 91 | 1 | 46* | / | 62* | 63* | -2 | 50* | Diaphorase 10uM=0;Diaph ctr 30uM=5
CN(C)S(=O)(=O)c1ccc(S(=O)(=O)N2CCCC(C(=O)NC3CCCC3)C2)cc1 (stereo unspecified) | 87 | 4 | -1 | 0 | -19 | / | / | /
O=C(Nc1cc(S(=O)(=O)N2CCOCC2)ccc1N1CCCC1)c1ccc2c(c1)S(=O)(=O)c1ccccc1C2=O | 100 | 6 | 64* | -2 | 74* | 74* | / | 40
CCOC(=O)C1CCN(C(=O)COC(=O)CSc2ccc([N+](=O)[O-])cc2)CC1 | 88 | 1 | -9 | / | 42 | / | / | /
CCOc1ccc(N(CC(=O)Nc2ccccc2Cl)S(C)(=O)=O)cc1 | 82 | 1 | 1 | 5 | -6 | / | / | /
O=C(Oc1c(Br)cc(C(=S)N2CCOCC2)cc1Br)c1ccc(Cl)cc1 | 94 | 2 | 62* | 3 | 67* | 20* | -2 | 9
CCOC(=O)c1cnc2ccc(Br)cc2c1NCC(C)O (stereo unspecified) | / | / | / | / | 25 | / | / | /
C[C@@H]1CN([C@H](C)CO)C(=O)CCCn2cc(nn2)CO[C@H]1CN(C)C(=O)C1CC1 | / | / | / | / | -11 | / | / | /
CCCCC(Sc1nc(N)c(NC(=O)c2ccco2)c(=O)[nH]1)C(=O)O (stereo unspecified) | 96 | -2 | -9 | 11 | -1 | / | / | /
Cc1cc(C)c(S(=O)(=O)N2CCN(CCN3C(=O)c4cccc5cccc(c45)C3=O)CC2)cc1[N+](=O)[O-] | / | / | / | -11 | / | / | / | /
CC1CCN(C(=O)CNC(=O)c2ccc(Br)o2)CC1 | 93 | -2 | -7 | / | -11 | / | / | /
CS(=O)(=O)c1ccc(N)c(SSc2cc(S(C)(=O)=O)ccc2N)c1 | 93 | 4 | 87* | / | 97* | 95* | / | 99* | Diaphorase 10uM=-29;Diaph ctr 30uM=-20
Cc1cc(/C=N/n2cnnc2)c(C)n1-c1ccc(Cl)cc1 | 113 | 31 | 2 | 7 | -2 | / | / | /
CC(=O)C(Sc1nn(C)c(=S)s1)C(=O)Nc1ccccc1 (stereo unspecified) | 97 | 2 | 57* | 13 | 61* | 40* | -5 | -32
CCOC(=O)Cc1csc(-n2sc3ccccc3c2=O)n1 | 91 | 0 | 81* | 8 | 124* | 84* | 3 | 81* | Diaphorase 10uM=-14;Diaph ctr 30uM=4
c1csc(-c2nn3c(Cn4cnc5ccccc54)nnc3s2)c1 | 97 | 5 | 53* | 3 | 75* | 38* | -4 | 38
COc1ccc(-n2c(=S)[nH]c3c(sc(=S)n3-c3ccccc3)c2=O)c(OC)c1 | 93 | 3 | 44* | 1 | 89* | 36* | -3 | 61* | Diaphorase 10uM=-3;Diaph ctr 30uM=4
CCN(CC)C(=O)c1sc2nc(N3CCOCC3)c3c(c2c1N)CCCC3 | 111 | 0 | 49* | -81 | 76* | 23 | / | 10
